Screens: PubChem BioAssay, National Center for Advancing Translational Sciences (NCATS)
Compounds with a hit are over-represented: about 5.1% of the library has one in this group of screens.
Tau fluor cs: Counterscreen qHTS for Inhibitors of Tau Fibril Formation, Fluorescence Polarization; Potency, µM (highest dose often 57.7 µM), for the others: at the highest dose activity change, negative = decrease; actives 0.93% (n = 280,000); tau K18 P301L Alexa594 fluorescence, heparin fibrillization; note: potency is the fitted concentration of half-maximal effect; nearly all actives have a fitted effect of over 55% in size
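Human K18 P301L tau (15 uM unlabeled plus 0.24 uM Alexa 594-labeled, final) in 100 mM sodium acetate pH 7 was mixed with compound and 20 uM heparin and incubated 6 hr at 37 C.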
NPSR antagonist: qHTS Assay for Antagonists of the Neuropeptide S Receptor: cAMP Signal Transduction; CHO-NPSR cells, cAMP TR-FRET, antagonist mode; Potency, µM (highest dose often 38.3 µM), for the others: top-dose activity change, negative = inhibition, usual class: inhibitors; actives 1% (n = 220,000); AID 1461, 2008; note: potency is the fitted concentration of half-maximal effect; nearly all actives have a fitted effect of over 50% in size
Target sequence (Q6W5P4 whole entry, looked up): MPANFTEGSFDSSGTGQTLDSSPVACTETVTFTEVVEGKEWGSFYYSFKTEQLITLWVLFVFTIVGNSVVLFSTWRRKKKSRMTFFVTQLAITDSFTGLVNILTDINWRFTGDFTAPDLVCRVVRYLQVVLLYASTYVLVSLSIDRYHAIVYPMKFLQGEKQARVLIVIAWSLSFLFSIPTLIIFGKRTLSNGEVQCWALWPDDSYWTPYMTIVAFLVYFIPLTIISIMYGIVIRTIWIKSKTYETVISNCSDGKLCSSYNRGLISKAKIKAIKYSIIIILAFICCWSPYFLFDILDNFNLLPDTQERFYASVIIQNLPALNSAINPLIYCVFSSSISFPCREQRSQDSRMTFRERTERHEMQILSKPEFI
JMJD2E inh: qHTS Assay for Inhibitors of Human Jumonji Domain Containing 2E (JMJD2E); JMJD2E catalytic domain, FDH-coupled NADH fluorescence (FDH is formaldehyde dehydrogenase); Potency, µM (doses to about 57.1 µM), without a hit: at the top dose activity change, negative = inhibition, actives largely listed as inhibitors; actives 1.6% (n = 230,000); active = well fitted inhibition curve with a large enough effect, not every such curve was filed as active; inconclusive = small, poorly fitted or top-dose-only effect, or another doubt; inactive = no such curve, though single readings can be large or run the other way;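 note: potency is the fitted concentration of half-maximal effect; 0% = wells with enzyme and -100% = buffer wells without enzyme; nearly all actives have a fitted effect of over 50% in size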
Target sequence (B2RXH2 1-337 limits assumed): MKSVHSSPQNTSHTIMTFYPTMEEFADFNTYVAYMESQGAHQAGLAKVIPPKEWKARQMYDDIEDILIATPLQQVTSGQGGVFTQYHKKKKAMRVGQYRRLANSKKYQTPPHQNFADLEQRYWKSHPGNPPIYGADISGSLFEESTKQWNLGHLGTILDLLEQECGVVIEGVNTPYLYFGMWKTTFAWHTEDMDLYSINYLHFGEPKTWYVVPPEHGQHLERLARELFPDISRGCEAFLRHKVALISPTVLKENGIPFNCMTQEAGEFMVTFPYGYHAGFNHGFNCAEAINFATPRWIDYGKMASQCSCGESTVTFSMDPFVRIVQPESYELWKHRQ
Tau fibril ThT: qHTS for Inhibitors of Tau Fibril Formation, Thioflavin T Binding; Potency, µM (doses to about 57.4 µM), inactives show at the highest dose activity, negative = inhibition, hits mostly inhibitors; Microtubule-associated protein tau (Homo sapiens), P10636; recombinant tau K18 P301L (four-repeat tau fragment), heparin-induced fibrillization, ThT fluorescence; actives 2.1% (n = 270,000); AID 1460, 2008; note: potency is the fitted concentration of half-maximal effect; nearly all actives have a fitted effect of over 55% in size
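Heparin-induced (20 uM) aggregation of recombinant human K18 P301L tau, 15 uM unlabeled with 0.24 uM labeled, pH 7 acetate buffer, 6 hr at 37 C with compound. Fibrils quantified by 30 uM ThT fluorescence after 1 hr ambient incubation.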
PNC assembly inh: High Content Assay for Compounds that inhibit the Assembly of the Perinucleolar Compartment; actives 3.1% (n = 140,000); activity change (PNC), negative = inhibition, % at 10 µM; PC3M PTB-GFP, PNC prevalence imaging, 16 h; stronger effect = lower value;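 active = readout at or below -70, meaning at least 70% loss of cells showing the perinucleolar compartment, a nuclear body marking cancer cells; inconclusive = readout between -30 and a set limit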;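 note: plate controls were DMSO wells for no effect and camptothecin positive control wells for full effect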
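Compounds are pinned in duplicate onto adhered PC3M cells stably expressing GFP-tagged PTB and incubated 16 h at 37 C. Cells are then fixed, nuclei stained with Hoechst, and PNC-positive cells counted.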
Tau FP inhib: qHTS for Inhibitors of Tau Fibril Formation, Fluorescence Polarization | Microtubule-associated protein tau (Homo sapiens), P10636 | K18 P301L tau heparin fibrillization, Alexa594 FP, 6 h | Potency, µM (top dose mostly 57.7 µM), for the others: at the highest dose activity, negative = inhibition, hits mostly inhibitors | actives 0.39% (n = 280,000); note: potency is the fitted concentration of half-maximal effect; nearly all actives have a fitted effect of over 55% in size
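Quantitative HTS format: compounds meet 15 uM recombinant K18 P301L tau and Alexa 594-tau tracer in 100 mM sodium acetate pH 7; 20 uM heparin triggers fibrillization at 37 C over 6 hr; FP gives the signal.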
* hit, by the source's call; u = inconclusive; x = no result given; ! = a repeat was not active; [ ] = another dose, or the depositor's remark. Unless noted, calls come from the whole dose curve; as a rule, active = well fitted curve in the direction sought with a large enough effect; inconclusive = small, poorly fitted or top-dose-only effect, or another doubt; inactive = no such curve, though single readings can be large; an effect the other way counts as inactive or inconclusive. Unless noted, % is set by controls: 0 for no effect and ±100 for the full control effect.

SMILES	Tau fluor cs	NPSR antagonist	JMJD2E inh	Tau fibril ThT	PNC assembly inh	Tau FP inhib
COc1ccccc1C(=O)NC(=S)/C=C1/N(C)c2ccccc2C1(C)C	2%	-53%	0%	2%	38	4%
CCOC(=O)C1(N(CC)CC)Sc2cc(C)ccc2NC1=O (stereo unspecified)	-17%	-26%[46.1 µM]	-6%	-5%	-8	-5%
CCOc1ccc(C(C)(C)C)cc1S(=O)(=O)N1CCOCC1	-6%	-18%[46.1 µM]	0%	-4%	-97*	-5%
O=C(OCc1nnc(-c2ccc(Cl)cc2)o1)c1ccncc1	0%	-21%[46.1 µM]	-15%	-6%	28	5%
O=C1CN(C(=O)COc2ccc(Cl)cc2)C(c2ccc(F)cc2)c2cc(Cl)ccc2N1 (stereo unspecified)	-21%	x	x	u	x	-4%
CCOc1ccc(CNC(=S)N/N=C\c2ccc([N+](=O)[O-])cc2)cc1	u	0%[46.1 µM]	-14%	u	-92*	-4%
O=C(N/N=C/c1c(O)ccc2ccccc12)c1ccc[n+](CCO)c1	-18%	-18%	32µM*	u	x	5%
Cc1[nH]c2c(ccc3ccccc32)c1C1C(CCN)C1(C)C (stereo unspecified)	16µM*[quencher]	u	u	u	19	u
COC(=O)c1c(NC(=O)Cc2coc3cc(C)ccc23)sc2c1CCC2	u	x	x	u	x	-3%
O=C1C(Cl)=C(NCCN2CCCCC2)C(=O)c2ccccc21	u	u	-8%	10µM*	x	-4%
O=C(O)CCCCCn1c(SCC(=O)c2ccc(O)c(O)c2)nc2ccsc2c1=O	-16%	13%	10µM*	u	u	0%
O=C(NC(CSCc1ccccc1)C(=O)N/N=C/c1ccc(O)cc1O)c1ccc([N+](=O)[O-])cc1 (stereo unspecified)	13µM*[quencher]	u	u	u	-5	u
C=C(C)C(=O)OCC1CN2C(CCC(C)C2c2ccc(Br)cc2)C(=O)O1 (stereo unspecified)	-6%[11.6 µM]	x	x	-6%[11.5 µM]	x	6%[11.6 µM]
CCOC(=O)c1sc2cc([N+](=O)[O-])cc(SCCO)c2c1N	-26%	-6%	-9%	2.2µM*	u	4%
COC1=CC(=O)C(C(=O)c2ccccc2)=CC1=O	6.3µM*[quencher]	x	u	3.2µM*	x	10µM*
COc1ccccc1-c1noc(-c2ccco2)n1	-3%	-8%[46.1 µM]	3%	-10%	-118*	8%
Cc1ccc(C(=O)Nc2ccc3c(c2)N(C)C(=O)c2ccccc2S3)cc1F	u	x	x	0%	x	u
CCOc1ccccc1NC(=O)COC(=O)CN(C)S(=O)(=O)c1ccc(C)cc1	5%	10%	1%	7%	0	3%
COc1ccc(NC(=O)C(NC(=O)CC2NC(=O)NC2=O)c2ccccc2)cc1 (stereo unspecified)	8%	22%	10%	2%	-115*	10%
COc1ccc(-c2n(CC(=O)OC3CC(C)CCC3C(C)C)c3ccccc3[n+]2C)cc1 (stereo unspecified)	-10%	15%	-4%	u	x	-2%
Oc1ccccc1N=Cc1sc2ccccc2c1Cl	-22%	-10%	22µM*	u	-16	-8%
CCOC(=O)/C(=C/c1ccc(N2CCC(c3ccccc3)=N2)cc1)C(C)=O	16µM*[quencher]	-30%	8%	u	24	-13%
CCCCNC(=O)CN1CCC2(O)CCCCC2C1c1ccccc1OC (stereo unspecified)	-4%	u	12%	-8%	38	-5%
CN(C)S(=O)(=O)N1CCC(n2cnc3cccnc32)CC1	-5%	x	x	2%	x	-1%
C=C(C)COc1ccc(-c2[nH]ncc2-c2ccc(Br)cc2)c(O)c1	10µM*[quencher]	u	20%	u	-1	28µM*
SMILES	Tau fluor cs	NPSR antagonist	JMJD2E inh	Tau fibril ThT	PNC assembly inh	Tau FP inhib
COC(=O)c1c(NC(=O)Nc2ccc(Cl)cc2)sc(C)c1C	u	10µM*	u	-17%	-16	-16%
O=c1[nH]c(NCCO)nc2c1C1(CCCCC1)Cc1ccccc1-2	u	u	u	-6%	28	u
CCCN(CCC)C(=O)Cn1nnc2sc(-c3ccccc3)cc2c1=O	-13%	x	x	-6%	x	-4%
CCOC(=O)c1c(C)[nH]c(CCC(=O)NCc2cccc(C)c2)c1C	-14%	x	x	-9%	x	10%
c1ccc2c(Cc3c[nH]c4ccccc34)c[nH]c2c1	16µM*![quencher]	x	9%	u	x	u
N#C/C(=C/c1ccc(N2CCOCC2)o1)c1nc2ccccc2[nH]1	u	u	u	7.9µM*	u	-5%
O=C(COc1cccc(Br)c1)N/N=C1\CCCc2ccccc21	-9%	-20%	17%	u	x	-3%
O=C1Nc2ccc3sc4ccccc4c3c2C1=O	u	-23%	-18%	4.5µM*	x	4%
COc1ccc(-c2onc(C)c2C)cc1S(=O)(=O)NCc1ccco1	-15%	x	x	-5%	x	-9%
CC(C)C(=O)Nc1cccc(-c2cnc3ccccc3n2)c1	-18%	-3%[46.1 µM]	-5%	-19%	-96*	-10%
Cc1ccc(N2NC(=O)/C(=C/c3ccc(-c4ccc(Cl)c(C(=O)O)c4)o3)C2=O)cc1	u	-5%	-1%	u	x	-1%
CC(C)C1C(=O)Nc2ccc(S(=O)(=O)NCCc3ccc(Cl)cc3)cc21 (stereo unspecified)	u	x	x	-3%	x	u
COc1cc(-c2cc3n(C)c(C)c(CCC(=O)NCc4ccccc4)c(=O)n3n2)cc(OC)c1OC	-3%	x	x	1%	x	2%
COc1ccc(CCNc2nc(-c3sc(N)nc3C)cs2)cc1OC	u	-22%[46.1 µM]	-7%	14µM*	-108*	u
Cc1ccccc1-c1nn2c(=O)cc(CN3CCN(C(=O)/C=C/c4ccccc4)CC3)nc2s1	2%	x	x	u	x	-1%
Cc1ccc(/C=C/C(=O)c2ccc(N3CCOCC3)cc2)s1	u	0%	-10%	7.1µM*	x	-1%
COC(=O)c1c(N)n(-c2ccc(OC)c(OC)c2)c2nc3ccccc3nc12	-10%	x	x	-17%	x	1%
O=C(/C=C/c1cccc([N+](=O)[O-])c1)n1cnc2ccccc21	u	-52%	-9%	13µM*	x	u
COc1ccc(S(=O)(=O)N2CCN(c3c(C)cccc3C)CC2)cc1OC	-1%	-14%[46.1 µM]	-3%	-5%	u	-6%
NC1=NC[C@H](CC2CCCCC2)N1CCc1cc(C(F)(F)F)cc(C(F)(F)F)c1	-7%	10µM*	1%	-4%	x	-1%
